Compound activity (PubChem)
CtBP-E1A blk: qHTS Assay for Inhibitors of the CtBP/E1A Interaction. AlphaScreen GST-E1A/His-CtBP binding, 1536-well; active compounds read low. AID 651724, 2012. CtBP / adenovirus E1A interaction (AlphaScreen). 340,000 tested, 0.49% active. activity change, % (test concentration not listed); in the data active means activity change below about -65%; inconclusive means mostly about -30% to -63%
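In 5 uL wells, 23 nL compound meets equimolar GST-E1A and His-CtBP (5X stock 125 nM each) for 2 h, 37 °C. Beads (5X, 50 ug/mL) then 1 h, 37 °C, dark.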
CBFb RUNX1 block: qHTS Assay for Compounds Blocking the Interaction Between CBF-beta and RUNX1 for the Treatment of Acute Myeloid Leukemia | 230,000 tested, under 10 active | Potency, µM (doses to about 59.8 µM), usual class: inhibitors | AlphaScreen CBFb-His/RUNX1-biotin binding, biochemical | Runt-related transcription factor 1 (Homo sapiens) + Core-binding factor subunit beta …
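CBF-beta (His) and RUNX1 (biotin), 30 nM each; 20 min preassociation; + compound, 15 min; + beads 50 ng each (Ni, streptavidin), 90 min; RT; AlphaScreen read.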
RORg inh: qHTS for inhibitors of ROR gamma transcriptional activity. Nuclear receptor ROR-gamma (Mus musculus), P51450. Drosophila S2 Gal4-RORgamma UAS-luciferase reporter, 20 h. Potency, µM (titrated, usually from 53.6 µM), hits mostly inhibitors. 310,000 tested, 5.4% active. AID 2551, 2010; further: nearly all actives have a fitted effect of over 60% in size
Target sequence (P51450 whole entry, looked up, the tested form may be a part): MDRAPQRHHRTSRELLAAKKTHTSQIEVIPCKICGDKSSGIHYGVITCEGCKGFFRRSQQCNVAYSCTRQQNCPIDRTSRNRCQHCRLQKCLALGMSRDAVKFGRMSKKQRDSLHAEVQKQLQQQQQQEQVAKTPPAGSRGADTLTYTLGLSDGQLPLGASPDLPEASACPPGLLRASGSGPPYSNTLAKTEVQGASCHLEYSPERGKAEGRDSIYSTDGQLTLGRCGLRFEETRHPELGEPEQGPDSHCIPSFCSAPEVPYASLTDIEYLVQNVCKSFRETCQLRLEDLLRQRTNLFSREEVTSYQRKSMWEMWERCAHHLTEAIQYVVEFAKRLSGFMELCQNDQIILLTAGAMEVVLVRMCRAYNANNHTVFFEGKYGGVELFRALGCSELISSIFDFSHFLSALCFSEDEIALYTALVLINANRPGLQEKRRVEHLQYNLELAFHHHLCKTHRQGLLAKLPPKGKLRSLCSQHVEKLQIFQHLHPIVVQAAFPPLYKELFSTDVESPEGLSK
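A Gal4/UAS one-hybrid system in insect cells: metallothionein-promoter Gal4–ROR gamma fusion plus Photinus luciferase reporter. Copper sulfate 700 uM final, 20 hr ambient incubation, luminescent detection after 10 min with reagent.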
VP16 counter: VP16 counterscreen qHTS for inhibitors of ROR gamma transcriptional activity. Potency, µM (top dose mostly 53.6 µM), actives largely listed as inhibitors. 310,000 tested, 3.5% active. Drosophila S2 Gal4-VP16 UAS-luciferase, luminescence, 20 h. AID 2546, 2010;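 further: Gal4-VP16 expression switched on by copper sulfate through the metallothionein promoter; nearly all actives have a fitted effect of over 50% in size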
MBNL1-CUG inh: qHTS Assay for Inhibitors of MBNL1-poly(CUG) RNA binding | 280,000 tested, 0.036% active | Potency, µM (series often up to 57.5 µM), hits mostly inhibitors | TR-FRET MBNL1-His/biotin-(CUG)12 binding, 665/545 ratio; active means well fitted inhibition curve with a large enough effect in the signal ratio, with a control signal flat, not every such curve was filed as active; inconclusive means small, poorly fitted or top-dose-only effect, or effect the other way, or a change in a side signal; inactive means no such curve, though single readings can be large or run the other way; the % refers to the signal ratio
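TR-FRET between His-tagged MBNL1 and biotin-(CUG)12 RNA, detected with Tb anti-His antibody (0.055 ng/ul) and streptavidin-XL665 (5 nM), 60 min at room temperature. Compounds titrated 92 nM to 58 uM; 665/545 nm ratio normalized to buffer and complex controls.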
Six1-Eya2 inh: qHTS Assay for Inhibitors of the Six1/Eya2 Interaction. AlphaScreen GST-Six1/His-Eya2 binding, biochemical; active compounds read low. 360,000 tested, 0.56% active. Homeobox protein SIX1 (Homo sapiens) + Protein phosphatase EYA2 (Homo sapiens), …. AID 651725, 2012. activity change, % (concentration not given with the values); in the data active means activity change below about -65%; inconclusive means mostly about -30% to -63%
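Homogeneous AlphaScreen proximity assay pairing GST-Six1 with His-tagged Eya2 (added as 5X mix: 250 nM and 500 nM) in 50 mM Tris pH 8.0, 300 mM NaCl, 1 mM TCEP. Glutathione donor and nickel acceptor beads; 1 h, 37 °C, dark.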
Large screens that a line does not name were inactive. Compounds with a hit are over-represented: about 5.5% of the library has one in this group of screens. Unless noted, the call rests on the fitted dose curve; in most records, active means well fitted curve in the direction sought with a large enough effect; inconclusive means small, poorly fitted or top-dose-only effect, or another doubt; inactive means no such curve, though single readings can be large; an effect the other way counts as inactive or inconclusive.

Cc1ccc(-c2cc(C(=O)NN=C3CCCC3)c3ccccc3n2)cc1	RORg inh 12.6µM, VP16 counter inconclusive
COC(=O)c1ccc(NC(=S)Nc2ccc(O)cc2)cc1	none (no result: CtBP-E1A blk)
CCN(C[C@H]1N[C@@](C)(C(=O)OC)[C@H]2C(=O)N(C)C(=O)[C@@H]12)C(=O)Nc1ccc(Cl)cc1	none (no result: CBFb RUNX1 block, RORg inh, VP16 counter, MBNL1-CUG inh)
CCOC(=O)c1c(NC(=S)Nc2cccnc2)sc(C)c1C	RORg inh 13µM, VP16 counter inconclusive
CCOC(=O)c1c(NC(=S)Nc2ccccc2)sc2c1CC(C)(C)SC2	RORg inh 2.8µM, VP16 counter 4µM
COc1cc2[nH]c(=S)nc(NCc3cccnc3)c2cc1OC	CtBP-E1A blk -82, Six1-Eya2 inh -69 (no result: CBFb RUNX1 block)
Cc1ccc(C(=O)NC(=S)Nc2ccc(NC(=O)c3cccs3)cc2)cc1[N+](=O)[O-]	RORg inh 6.31µM, VP16 counter 6.31µM (no result: MBNL1-CUG inh)
CCOC(=O)c1cc(C#N)c(=S)[nH]c1C	RORg inh 13µM (no result: MBNL1-CUG inh)
Cc1c(-c2ccc(O)cc2)nn(-c2ccc(O)cc2)c1-c1ccc(OCCN2CCCCC2)cc1	RORg inh inconclusive (no result: CtBP-E1A blk, MBNL1-CUG inh, Six1-Eya2 inh)
O=C(c1ccccc1)c1ccc(-c2ccc(O)cc2)cc1	RORg inh 3.55µM, VP16 counter 17.8µM
O=C(NC(=S)NCC1CCCO1)c1ccccc1Br (configuration not stated)	RORg inh inconclusive (no result: MBNL1-CUG inh)
COCCCNC(=S)N/N=C/c1ccc(OC)c(Br)c1	RORg inh 1µM, VP16 counter 11.2µM
COc1ccc(Cl)cc1NC(=S)N(CCCN1CCOCC1)Cc1cn(C)c2ccccc12	RORg inh 13µM, VP16 counter inconclusive (no result: MBNL1-CUG inh)
CC1=NN(C(=O)c2csc(C(C)C)c2)C(O)(C(F)(F)F)C1 (configuration not stated)	RORg inh 5µM, VP16 counter 4.5µM
O=C(NCCCNCCCNC(=O)c1ccc(/C=N/O)nc1)c1ccc(/C=N/O)nc1	Six1-Eya2 inh -86.7 (no result: CtBP-E1A blk)
COc1cc(OC)cc(C(=O)Nc2nc3ccccc3[nH]2)c1	RORg inh 3.2µM, VP16 counter 5.6µM
O=C(NNc1nc2cc3c(cc2s1)OCCO3)c1ccccc1	RORg inh 3.98µM
CN1OC[C@@H]2CN(C(=S)NCCc3ccccc3)[C@H](c3ccccc3Br)C[C@@H]21	none (no result: CBFb RUNX1 block, RORg inh, VP16 counter, MBNL1-CUG inh)
C/C(CCc1ccc2c(c1)OCO2)=N\NC(=O)c1ccccc1	none
COc1ccc(CCNC(=S)NCc2cccs2)cc1OC	RORg inh inconclusive
Cc1ccc(/C=C/C(=O)c2c(C)nc3ccccn23)cc1	RORg inh 14.1µM, VP16 counter inconclusive, MBNL1-CUG inh inconclusive
CN(CCc1ccccc1)C(=O)c1ccc(NC(=O)Cc2ccc(NC(=O)C3CCN(C(=O)C4CCC4)CC3)cc2)cc1	none (no result: CBFb RUNX1 block, RORg inh, VP16 counter, MBNL1-CUG inh)
COc1cccc(N2CCN(C(=O)CCC(=O)c3ccc(Cl)s3)CC2)c1	none (no result: CtBP-E1A blk, CBFb RUNX1 block, RORg inh, VP16 counter, MBNL1-CUG inh)
CC(C)COc1cccc(-c2cc(C(=O)Nc3ccon3)c3ccccc3n2)c1	RORg inh inconclusive, VP16 counter 28.2µM (no result: CBFb RUNX1 block)
CC(=O)[C@@H]1[C@H]2[C@H](C(=O)[C@H]3OC[C@@H]2O3)[C@H]2C=Cc3ccccc3N21	RORg inh inconclusive, VP16 counter inconclusive (no result: CtBP-E1A blk, MBNL1-CUG inh, Six1-Eya2 inh)
Cc1ccc(Cn2cccc2/C=N/NC(=S)Nc2ccc(C)cc2)cc1	RORg inh 0.398µM, VP16 counter 3.98µM, Six1-Eya2 inh inconclusive
COc1ccc(CNC(=S)N/N=C/c2ccc(OC)c(OC)c2)cc1	RORg inh 11.2µM, VP16 counter inconclusive
O=c1[nH]c2ccccc2n1C1=CCNCC1	none
CCCCC(CC)C/C=C1\CC(C(=O)OCC)Oc2ccccc21 (configuration not stated) (tested in a mixture with another compound)	CBFb RUNX1 block inconclusive, RORg inh 1.58µM (no result: CtBP-E1A blk, MBNL1-CUG inh, Six1-Eya2 inh)
CC(C)[C@H](NC(=O)OCc1ccccc1)C(=O)N[C@@H](Cc1c[nH]c2ccccc12)C(=O)O	none (no result: CBFb RUNX1 block, RORg inh, VP16 counter, MBNL1-CUG inh)
O=C(Nc1nnc(-c2ccc3c(c2)OCCO3)o1)C1CCCCC1	VP16 counter inconclusive
COc1cc(Cl)ccc1NC(=S)N(CCCN1CCOCC1)Cc1cn(C)c2ccccc12	RORg inh 11µM, VP16 counter inconclusive, MBNL1-CUG inh inconclusive
CN(C)S(=O)(=O)c1ccc(C(=O)Nc2nc3ccccc3[nH]2)cc1	RORg inh 11µM, VP16 counter inconclusive
O=c1c(CCc2ccccc2)nc2cnc(N3CCNCC3)nc2n1C1CC1	none (no result: CtBP-E1A blk, CBFb RUNX1 block, MBNL1-CUG inh, Six1-Eya2 inh)
C=CCn1c(N)c(-c2nc3ccccc3n2C)sc1=S	VP16 counter inconclusive
COc1ccccc1Nc1nc(N)nc(CN2CCCCC2)n1	none
O=C(N1CCOCC1)N1CCN(S(=O)(=O)c2cccc([N+](=O)[O-])c2)CC1	MBNL1-CUG inh inconclusive (no result: CBFb RUNX1 block)
Cc1nc2ccccc2c(=O)n1/N=C/c1ccccn1	none
CC(=O)Nc1ccc(C(=O)Nc2ccc3c(c2)OCO3)cc1	RORg inh inconclusive
O=C(CCNC(=O)c1ccc(Cl)cc1)Nc1nc2ccccc2[nH]1	none (no result: CBFb RUNX1 block, RORg inh, VP16 counter, MBNL1-CUG inh)
Cc1ccc(C(c2c(C)n(C)n(-c3ccccc3)c2=O)c2c(C)n(C)n(-c3ccccc3)c2=O)s1	RORg inh 4.5µM, VP16 counter 7.1µM
Cc1ccc(S(=O)(=O)/N=C2\C(=O)c3ccccc3C([O-])=C2n2cc[n+](CCC(C)C)c2)cc1	RORg inh 8.91µM, VP16 counter inconclusive, MBNL1-CUG inh inconclusive
Cc1c(C(=O)N/N=C/c2cccnc2)sc(N)c1C#N	VP16 counter inconclusive (no result: CBFb RUNX1 block)
COCc1[nH]c(=S)c(C#N)cc1C(=O)OC	RORg inh inconclusive
CCN(CC)c1ccc(/C=N/NC(=O)c2nnn(-c3nonc3N)c2C(C)C)c(O)c1	CtBP-E1A blk inconclusive, RORg inh 3.5µM, VP16 counter 5µM (no result: CBFb RUNX1 block)
O=c1c(-c2cccs2)nc2cnc(N3CCOCC3)nc2n1Cc1cccs1	none (no result: CtBP-E1A blk, CBFb RUNX1 block, MBNL1-CUG inh, Six1-Eya2 inh)
